Inconclusive results are not listed. Entries that show only a call come without a potency. The source made the active and inactive calls. The call rests on the fitted dose curve; in most records, active means well fitted cell-killing curve with a large enough effect; inconclusive means small, poorly fitted or top-dose-only effect; inactive means no such curve, though single readings can be large or run the other way.
Potency means the concentration at half of the fitted maximal effect.

The assay can be described thus: qHTS of pediatric cancer cell lines to identify multiple opportunities for drug repurposing: Primary screen for MG 63 (6-TG R) cells (AID 1347105). Further: nearly all actives have a fitted effect of over 50% in size. Particulars: MG 63 (6-TG R) viability, CellTiter-Glo, 48 h; series mostly up to 46 µM. The source says:
Drug repurposing or repositioning has been offered as a strategy for drug development in oncology programs. This approach has special potential for childhood cancers and other rare or orphan diseases, where the expected return on new drug development has been a disincentive to pharmaceuticals. […] In this project we exploit the poly-pharmacology of drugs to discover new indications via phenotypic screening of a panel of 19 well-characterized cell lines derived from solid tumors seen in children and adolescents. The goal is to identify approved drugs with previously unrecognized anticancer properties that has the potential to reveal new mechanisms and biological processes involved in carcinogenesis or drug resistance. We employed a titration-based paradigm (quantitative high-throughput screening or qHTS), where all compounds were tested at multiple concentrations for their effect on cell viability. Concentration-response curves (CRCs) were derived directly from the primary screen, and both potency and efficacy values were used to identify compounds with robust bioactivity profiles. We screened the NIH Chemical Genomics Center (NCGC) Pharmaceutical Collection (NPC) and Mechanism Interrogation Plate (MIPE) small molecule collections of approved and investigational compounds against these cell lines; and measured metabolically active cells after 48 hours of compound treatment as a proxy for cell viability. […] Assay Submitter: Nathalia J. Martinez, National Center for Advancing Translational Sciences, National Institutes of Health, Rockville, MD, USA; email: natalia.martinez@nih.gov Shen, M et al. Quantitative high-throughput phenotypic screening of pediatric cancer cell lines identifies multiple opportunities for drug repurposing. Oncotarget 2017 Dec 19;9(4):4758-4772. PMID 29435139.
The cells were obtained from University of North Carolina (UNC), Pediatric Preclinical Testing Program (PPT), and Coriell Institute (CI). qHTS cell viability assay: Cells were assayed in growth media at a density of 500-1,000 cells/well. Five microliters of cells were dispensed into 1,536-well, white, solid-bottom, TC-treated plates (Greiner Bio One) using a multidrop dispenser and incubated at 37 degrees C, 5% CO2, under a humidified atmosphere for 5 hours. Twenty-three nanoliters of compounds and controls (neutral control DMSO or positive control bortezomib at final concentration of 2.3 µM) were subsequently transferred by Kalypsys pintool. For primary screens, the MIPE collection was tested at 11-point dilutions (final concentrations range from 0.78 nM to 46 µM) and the NPC collection at 8-point dilutions (final concentrations range from 0.59 nM to 46 µM). Compounds tested in follow-up screens were assayed at 11-point dilutions. Cells were incubated for 48 hours, followed by addition of 3 µL of CellTiter-Glo (Promega). After a 15 min incubation at room temperature, samples were analyzed for luminescence intensity using a ViewLux High-throughput CCD imager equipped with clear filters.
As for `O[C@@H](c1cc(C(F)(F)F)nc2c(C(F)(F)F)cccc12)[C@H]1CCCCN1`, the Potency is 26.6 µM (active).

On to `CCCCCCCC/C=C\CCCCCCCCN`, for which the Potency entry was “inactive”. For `C#C[C@]1(O)CC[C@H]2[C@@H]3CCC4=CC(=O)CC[C@@H]4[C@H]3CC[C@@]21CC`, the Potency result is “inactive”. For the molecule `CCOC(=O)[C@H](CCc1ccccc1)N[C@@H](C)C(=O)N1[C@H](C(=O)O)C[C@@H]2CCC[C@@H]21`, the Potency entry was “inactive”.

On to `O=C(N/N=C/c1ccc([N+](=O)[O-])o1)c1ccc(O)cc1`, for which the Potency entry was “inactive”. As to `CCCCCCCCCCCCSCCOCCO`, the Potency result is “inactive”.

With `CCN(CC)CCOc1ccc2c(c1)C(=O)c1cc(OCCN(CC)CC)ccc1-2`, the Potency entry is “inactive”. For `COP(=O)(OC)OC(c1ccc(Cl)cc1)P(=O)(OC)OC` (stereo not given) the value was “inactive”; for `COc1ccc(C(=O)c2ccccc2O)c(O)c1`, “inactive”; for `C#C[C@]1(O)CC[C@H]2[C@@H]3CCC4=Cc5oncc5C[C@]4(C)[C@H]3CC[C@@]21C`, “inactive”.

For the molecule `CCCCc1cc2ccccc2c(OCCN(C)C)n1`, the Potency entry was “inactive”. As for `CCC(Cc1c(I)cc(I)c(N)c1I)C(=O)O` (stereo not given), the Potency result is “inactive”.

As to `O=C(O)CCc1nc2ccccc2[nH]1`, the Potency result is “inactive”. On to `Cc1ccc2c(Br)cc(Br)c(O)c2n1`, for which the Potency was 13.3 µM (active). For `CC(=O)Nc1ccc(CC(=O)O)cc1` the value was “inactive”. For `NS(=O)(=O)c1ccc(Cl)c(S(N)(=O)=O)c1`, the Potency result is “inactive”. Next, `CCOC(=O)C(C#N)=C(c1ccccc1)c1ccccc1`: “inactive”. For the molecule `O=C1C(O)=C(O)C(=O)C(O)=C1O`, the Potency result is “inactive”. Regarding `COc1ccc(C(Cl)=C(c2ccc(OC)cc2)c2ccc(OC)cc2)cc1`, the Potency entry was “inactive”.

As to `CCCCCCCCCCCCCCC[C@H](O)[C@@H](N)CO`, the Potency entry was “inactive”. On to `O=C(O)C1(C(=O)O)CCC1.[NH2-].[NH2-].[Pt+2]`, for which the Potency entry is “inactive”. For the molecule `CCOC(=O)c1ccc(N)cc1`, the Potency entry is “inactive”. As to `CCOc1ccccc1OCCN[C@H](C)Cc1ccc(OC)c(S(N)(=O)=O)c1`, the Potency result is “inactive”.

On to `CC(C)(C)NC[C@H](O)COc1nsnc1N1CCOCC1`, for which the Potency entry was “inactive”. For `NCc1ccccc1Sc1ccccc1CO`, the Potency result was “inactive”. As to `CCN1/C(=C/C=C/c2sc3ccccc3[n+]2CC)Sc2ccccc21`, the Potency is 1.84 µM (active).

Turning to `Cc1ccc(O)c([C@H](CCN(C(C)C)C(C)C)c2ccccc2)c1`, the Potency entry is “inactive”. As for `CCOC(=O)c1c(N)sc2c1CCN(Cc1ccccc1)C2`, the Potency entry was “inactive”.

Take `CC(=O)O[C@]1(C(C)=O)CC[C@H]2[C@@H]3C=C(Cl)C4=CC(=O)CC[C@]4(C)[C@H]3CC[C@@]21C`: the Potency entry is “inactive”. On to `CCN(CC)CCNc1ccc(CO)c2sc3ccccc3c(=O)c12`, for which the Potency entry was “inactive”. Turning to `C=C1c2cccc(O)c2C(O)=C2C(=O)[C@]3(O)C(O)=C(C(N)=O)C(=O)[C@@H](N(C)C)[C@@H]3[C@@H](O)[C@H]12`, the Potency entry is “inactive”. For `c1ccc(CC2=NCCN2)cc1` the value was “inactive”; for `CC(C)Nc1cccnc1N1CCN(C(=O)c2cc3cc(NS(C)(=O)=O)ccc3[nH]2)CC1`, “inactive”. `Nc1nc(Cl)nc2c1ncn2[C@@H]1O[C@H](CO)[C@@H](O)[C@@H]1F`: the Potency was 0.841 µM (active). For `CCN1CCN(C(=O)N[C@@H](C(=O)N[C@@H]2C(=O)N3C(C(=O)O)=C(CSc4nnnn4C)CS[C@H]23)c2ccc(O)cc2)C(=O)C1=O` the value was “inactive”. In the case of `O=C(O)CCC(=O)Nc1ccc(S(=O)(=O)Nc2nccs2)cc1`, the Potency entry is “inactive”. Take `CC1(C)OC[C@@H]2O[C@@]3(C(=O)O)OC(C)(C)O[C@H]3[C@@H]2O1`: the Potency entry is “inactive”. In the case of `O=C1OC(CN2CCOCC2)CN1/N=C/c1ccc([N+](=O)[O-])o1` (stereo not given), the Potency entry is “inactive”.

In the case of `O=C(CCCN1CC=C(n2c(=O)[nH]c3ccccc32)CC1)c1ccc(F)cc1`, the Potency result is “inactive”.

Turning to `CN1CCN(C2=Nc3ccccc3Sc3ccc(Cl)cc32)CC1`, the Potency entry was “inactive”.
